Compound activity: PubChem, National Center for Advancing Translational Sciences (NCATS)
IL1B secr inh – blocks inflammasome-driven IL-1 beta release; 360,000 tested, 4.7% active; THP-1 LPS/ATP IL-1B secretion, AlphaLISA, 16 h; hits give low values; activity change, % at 57.5 µM; AID 743279; in the data active = activity change below about -50%; inconclusive = mostly about -30% to -49%
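Secreted IL-1B measured by AlphaLISA bead assay after 16 h compound exposure of THP-1 cells; compounds (final up to 57.5 uM) added 1 h before LPS (250 ng/mL) and ATP (1.25 mM) stimulation; lower signal means less secretion.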
DT40 TDP1 no CPT – qHTS for Inhibitors of human tyrosyl-DNA phosphodiesterase 1 (TDP1): qHTS in cells in absence of CPT | Potency, µM (series often up to 46.2 µM), most hits filed as inhibitors | DT40 Tdp1-/- hTDP1 cells, no CPT, ATP luminescence, 48 h | AID 686978, 2013 | 420,000 tested, 15% active; note: nearly all actives have a fitted effect of over 55% in size
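Chicken DT40 Tdp1-/- cells stably complemented with human TDP1 were seeded at 400 cells/well with DMSO in place of 20 nM camptothecin. After compound pinning, cells grew at least 48 hr at 37 °C; viability read by CellTiter-Glo luminescence.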
HepG2 tox – counter-screen for TGF-b inhibitors: cytotoxicity in HepG2 cells | HepG2 CAGA-GFP viability, ATP luminescence, 18 h | Potency, µM (series often up to 46.1 µM), actives largely listed as cytotoxic | 410,000 tested, 0.76% active | AID 588856
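HepG2 CAGA-GFP cells (1000/well, DMEM with 1% FBS) received compound, then TGF-beta at 500 pg/mL final, and were incubated 18 hours at 37 degrees C. Viability was read by CellTiter-Glo luminescence. Media-only wells were set as complete cell-killing and DMSO as no toxicity.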
TDP1 cell CPT – growth inhibition of DT40 Tdp1-/-;hTDP1 cells with camptothecin (screen for TDP1 inhibitors); chicken DT40 Tdp1-/-;hTDP1 cells + 20 nM CPT, ATP luminescence, 48 h; AID 686979; Potency, µM (top dose mostly 46.2 µM), hits mostly inhibitors; 420,000 tested, 12% active; note: nearly all actives have a fitted effect of over 55% in size
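Chicken DT40 Tdp1-/- cells complemented with human TDP1, 400 cells/well, exposed to compounds plus 20 nM camptothecin for at least 48 h at 37 C; viability read as ATP content by CellTiter-Glo luminescence.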
TDP1 inh – inhibitors of human tyrosyl-DNA phosphodiesterase TDP1 | Q9NUW8 | recombinant TDP1, AlphaScreen DNA substrate cleavage | Potency, µM (top dose mostly 130 µM), most hits filed as inhibitors | 350,000 tested, 0.28% active; note: nearly all actives have a fitted effect of over 40% in size
Target sequence (Q9NUW8 whole entry, looked up): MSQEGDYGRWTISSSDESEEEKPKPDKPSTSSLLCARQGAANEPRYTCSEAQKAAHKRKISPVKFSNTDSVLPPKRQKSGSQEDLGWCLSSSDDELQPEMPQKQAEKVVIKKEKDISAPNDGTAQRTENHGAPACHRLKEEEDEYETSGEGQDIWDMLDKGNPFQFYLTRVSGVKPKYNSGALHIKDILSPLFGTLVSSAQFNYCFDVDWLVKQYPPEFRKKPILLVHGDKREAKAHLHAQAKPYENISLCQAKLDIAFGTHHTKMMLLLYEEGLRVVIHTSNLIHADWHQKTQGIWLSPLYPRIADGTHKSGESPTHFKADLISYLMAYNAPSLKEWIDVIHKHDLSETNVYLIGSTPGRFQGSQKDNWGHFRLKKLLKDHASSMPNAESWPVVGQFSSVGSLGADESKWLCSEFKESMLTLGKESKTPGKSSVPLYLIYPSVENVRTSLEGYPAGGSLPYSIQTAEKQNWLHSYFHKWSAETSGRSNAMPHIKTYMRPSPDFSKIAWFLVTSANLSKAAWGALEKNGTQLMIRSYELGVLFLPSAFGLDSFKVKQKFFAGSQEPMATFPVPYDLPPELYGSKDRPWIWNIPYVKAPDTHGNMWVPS
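Recombinant human Tdp1 (E. coli-expressed, 1 nM final) preincubated with compounds 15 min at room temperature, then 5'-biotin/3'-phosphotyrosine-FITC DNA substrate (15 nM final) added for 5 min. AlphaScreen beads (10 ug/ml final) added 10 min; cleavage lowers signal.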
TGFb SMAD3 inh – inhibitors of TGF-b signaling | HepG2 CAGA-GFP TGF-b/SMAD3 reporter, GFP fluorescence, 18 h; TGF-beta stimulated, 500 pg/mL final | Potency, µM (titrated, usually from 46.1 µM), most hits filed as inhibitors | 410,000 tested, 1.2% active | AID 588855; note: nearly all actives have a fitted effect of over 65% in size
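Inhibition of TGF-beta-driven CAGA-GFP reporter expression in HEPG2 cells is measured by cellular GFP fluorescence after 18 h stimulation with 500 pg/mL recombinant TGF-beta in 1% FBS medium at 37 degrees C.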
Hits are given with their value; 0 = inactive; ? = inconclusive; - = not tested or not shown; [ ] = another dose, or the depositor's remark. Most compounds without a hit are left out; they make up all but 19% or so of the library. Unless noted, calls come from the whole dose curve; as a rule, active = well fitted curve in the direction sought with a large enough effect; inconclusive = small, poorly fitted or top-dose-only effect, or another doubt; inactive = no such curve, though single readings can be large; an effect the other way counts as inactive or inconclusive.

SMILES	IL1B secr inh	DT40 TDP1 no CPT	HepG2 tox	TDP1 cell CPT	TDP1 inh	TGFb SMAD3 inh
COc1ccc(OC2C(=O)N(Cc3ccc(F)cc3)C2c2ccc(OC)c(OC)c2)cc1 (stereo not given)	?	0	0	29.1µM	0	0
CN(C)c1ccc(-c2cc(O)c3ncccc3c2)cc1	-	-	0	-	0	?
Cc1ccc(-c2cc(C(=O)OCC(=O)N(C)C3CCS(=O)(=O)C3)c3ccccc3n2)c(C)c1 (stereo not given)	0	0	0	0	0	0
Cc1nc(C)c(-c2nnc(-c3ccc(C(C)(C)C)cc3)o2)cc1C(=O)NN	0	23µM	0	?	0	0
Cc1nn(CC(=O)OCC(=O)Nc2cccc(S(N)(=O)=O)c2)c(C)c1[N+](=O)[O-]	0	0	0	0	0	0
Cc1cc(C)c(C(=O)/C=C/c2cccs2)c(=O)[nH]1	-72.6	?	0	?	0	0
N#C/C(=C/c1ccc(N2CCCCCC2)o1)c1cccc(F)c1	0	21µM	0	?	0	0
CCC/C(O)=C1\C(=O)CC(c2ccccc2)CC1=NCCc1c(C)[nH]c2ccc(C)cc12 (stereo not given)	0	?	0	18µM	0	0
CC1(c2ccccc2Cl)NC(=O)N(CC(=O)Nc2ccc(N3CCCCC3)cc2)C1=O (stereo not given)	0	20.6µM	0	?	0	0
COC(=O)c1c(NC(=O)C(=O)N2CCCC2)sc2c1CC(C)(C)OC2	0	0	0	0	0	0
O=C(NCCc1ccccc1)c1cc(-c2ccco2)on1	0	?	0	6.31µM	0	0
Cc1ccc(NC(=S)N(CCN(C)C)C(C)c2ccco2)cc1Cl (stereo not given)	0	?	0	?	0	18µM
Cc1nc(NC(=O)c2ccc(Cl)cc2)sc1Cc1ccc2c(c1)OCO2	0	3.7µM	0	4.1µM	0	?
Cn1c(=O)c2c(-c3ccc(Cl)cc3)ccnc2n(C)c1=O	-	?	0	0	0	0
CC(C)=CC(=O)O[C@@H]1Cc2cc3ccc(=O)oc3cc2OC1(C)C	0	?	0	?	0	0
COc1ccc(C(=O)c2sc(Nc3ccccc3)c(C(=O)Nc3ccc(OC)c(OC)c3)c2N)cc1	0	16µM	0	26µM	0	0
O=[N+]([O-])c1ccc(/C=C/c2ccc3cccc(O)c3n2)cc1	0	16µM	0	21µM	-	0
Cc1nc(N2CCOCC2)c2c(C(=O)Nc3cccc(C(F)(F)F)c3)c(C)oc2n1	-	0	0	0	0	0
CC(C)CNc1ncnc2c1ncn2[C@H]1CN(Cc2ccc(Cl)cc2)C[C@@H](CO)O1	0	?	0	?	-	0
Cc1cc(-n2c(SCc3ccccc3F)nc3[nH]ncc3c2=O)ccc1Cl	-	16µM	0	?	0	?
COCCCNC(=O)C1CCC(Cn2c(=O)c3sccc3n(C)c2=O)CC1 (stereo not given)	-	0	0	0	0	0
CCN(CC)S(=O)(=O)c1ccc(S(=O)(=O)Nc2ccc3c(c2)oc2ccccc23)cc1	0	?	0	?	0	?
Cc1cccc(OC2=NS(=O)(=O)c3ccccc32)c1	-	-	-	-	0	-
Cn1c(=O)n(C)c2cc(N3CCOCC3)c(NS(=O)(=O)c3ccc(F)cc3)cc21	-	?	0	?	0	0
CCOc1ccc(CCNC(=O)c2nnc(Cc3ccc(Cl)cc3Cl)o2)cc1OCC	-	0	0	0	0	0
SMILES	IL1B secr inh	DT40 TDP1 no CPT	HepG2 tox	TDP1 cell CPT	TDP1 inh	TGFb SMAD3 inh
COc1cccc(NC(=O)c2cc3c(-c4ccc(Cl)cc4)nn(C)c3s2)c1	-	14.6µM	0	?	0	0
COc1ccccc1CNC(=O)CCCn1c(=O)c2ccccc2n(Cc2ccccc2C#N)c1=O	-	4.6µM	0	26µM	0	0
Cc1nn(Cc2ccc(F)cc2)c(C)c1NC(=O)c1cc2ncc(Br)cn2n1	0	0	0	?	32µM	0
COc1ccc(S(=O)(=O)NCCOc2ccccc2)cc1OC	0	0	0	0	0	?
COc1ccc(Cl)cc1S(=O)(=O)N1CCCc2ccccc21	0	0	0	0	0	0
Cc1ccccc1Cn1nc(C)c(NC(=O)c2noc3c2CC(C(C)(C)C)CC3)c1C (stereo not given)	?	?	0	?	0	?
CCC(C)NC(=O)C1CCC(CNS(=O)(=O)c2ccc3c(c2)N(C(C)=O)CCO3)CC1 (stereo not given)	0	0	0	?	0	0
COc1cccc(N2CC(NC(=O)c3ccc(S(=O)(=O)N4CCCC4)cc3)CC2=O)c1 (stereo not given)	-	0	0	0	0	0
C=CC(=O)N1c2ccccc2Sc2ccc(NC(=O)OCC)cc21	-112	29µM	0	?	-	16µM
O=C(c1cccc(Cl)c1)C1CCCN(S(=O)(=O)c2ccccc2)C1 (stereo not given)	0	?	0	?	0	0
Cc1cc(C(=O)CCC(=O)NCC2COc3ccccc3O2)c(C)s1 (stereo not given)	0	0	0	0	-	0
COc1ccccc1-c1nnc(SCC(=O)Nc2ccc(S(N)(=O)=O)cc2)n1N	0	0	0	0	0	0
Cc1ccc(CNC(=O)c2ccc3c(c2)c(C)c(C)n3Cc2ccccc2)o1	-	?	0	?	0	0
Cc1ccc(-c2nc(SCC(=O)NCC3CCCO3)c(-c3ccc(Cl)cc3)[nH]2)cc1 (stereo not given)	?	20.6µM	0	?	0	?
COC(=O)Oc1ccccc1C(=O)O	-	0	-	0	0	-
COc1ccc(CN2CCCC(CNC(=O)c3ccc(F)cc3)C2)c(F)c1 (stereo not given)	0	?	0	0	0	0
CCOc1ccccc1NC(=O)CN1Cc2ccccc2C1=O	-	0	0	0	0	0
O=C(CNC(=O)C(c1ccccc1)c1ccccc1)OCC(=O)c1cccc2ccccc12	-	20µM	0	?	0	0
O=C1OC(c2ccccc2)=C/C1=C\N1CCOCC1	0	?	0	23µM	0	0
CCOc1cc(Cl)c(NC(C)=O)cc1OCC	0	0	0	0	0	0
O=C(NCc1ccc(Cl)cc1)C(=O)NCC(c1ccco1)S(=O)(=O)c1cccs1 (stereo not given)	-	?	0	?	0	0
COc1cc(OC)cc(-c2c(-c3ccc(F)cc3)c3cc(-c4ccc5[nH]ccc5c4)ccc3n2C)c1	0	?	0	29µM	0	0
Oc1cc(-c2ccncc2)cc2cccnc12	-	-	11µM	-	0	?
COc1ccc(F)cc1-c1cc(C(=O)Nc2ccc(C)c(NS(C)(=O)=O)c2)[nH]n1	-54	16µM	0	18µM	-	0
